From PubChem
A selection: hits, their analogues and other compounds. The true share with any hit is near 2.4%.
D2 PAM-1: human D2 receptor positive allosteric modulation; DiscoveRx D2 beta-arrestin cells, luminescence, 90 min; 100% = 57 uM dopamine signal; potentiation, % (concentration not given with the values); 360,000 compounds, 0.23% hits; AID 624464; in the data active = potentiation above about 50%
Target sequence (P14416 whole entry, looked up): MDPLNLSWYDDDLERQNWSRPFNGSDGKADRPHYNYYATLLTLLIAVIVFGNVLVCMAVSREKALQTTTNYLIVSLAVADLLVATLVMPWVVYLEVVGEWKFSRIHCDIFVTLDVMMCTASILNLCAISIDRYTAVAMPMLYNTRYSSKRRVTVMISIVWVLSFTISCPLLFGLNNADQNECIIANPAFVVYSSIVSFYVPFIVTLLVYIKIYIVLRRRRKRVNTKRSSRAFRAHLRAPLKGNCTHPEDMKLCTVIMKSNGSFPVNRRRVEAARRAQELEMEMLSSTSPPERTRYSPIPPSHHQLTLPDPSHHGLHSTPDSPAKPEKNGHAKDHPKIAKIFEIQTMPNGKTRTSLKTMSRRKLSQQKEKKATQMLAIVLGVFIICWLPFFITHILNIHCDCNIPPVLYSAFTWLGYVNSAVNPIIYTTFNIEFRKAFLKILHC
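PathHunter D2 cells, attached overnight at 37 deg C, received compound in DMSO plus dopamine at EC20 (50 nM final) for 90 min at 37 deg C. Beta-arrestin recruitment was read as luminescence after 1 h with detection reagent at ambient temperature.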
D2 antagonist: D2 dopamine receptor (human) antagonism | P14416 | HEK293 TREx D2 cells, calcium flux, dopamine EC80 | inhibition, % at 10 µM | 340,000 compounds, 2% hits | AID 485344; in the data active = inhibition above about 30%; inactive = below that, where a call was filed; also: 0% is about no effect
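Tetracycline-induced HEK293 T-REx cells expressing D2 force-coupled to calcium signalling were dye-loaded, exposed to compound for 180 s, then challenged with an EC80 of dopamine; calcium flux was followed kinetically for a further 180 s.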
D2 ag-1: activates the human D2 dopamine receptor; HEK293 T-REx D2 cells, calcium flux agonist mode; 340,000 compounds, 0.53% hits; AID 485358; activation, % at 2 µM; P14416;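 active = activation over 3 SD above normal in the single-dose calcium agonist read, cut at about 30% in these data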; also: 0% is about no effect
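Tetracycline-induced HEK293 Trex cells with D2 receptor force-coupled to calcium signaling, plated overnight at 30 C and loaded with no-wash calcium dye. Calcium flux read kinetically for 180 s after compound addition; responses flag agonists.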
D2 PAM-2: positive allosteric modulators of human D2 dopamine receptor; P14416; HEK293 T-REx D2, calcium flux, EC20 dopamine potentiation; potentiation, % at 10 µM; 340,000 compounds, 0.34% hits; AID 485347;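 active = potentiation over 3 SD above the plate norm, cut at about 30% in these data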; also: 0% is about no effect
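Potentiation of an EC20 dopamine calcium response is measured in a force-coupled, tetracycline-inducible Hek293 Trex D2 line. Compound-only kinetic reads over 180 s flag agonists before dopamine addition.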
D2 ag-2: human D2 receptor agonism in beta-arrestin assay; 360,000 compounds, 0.084% hits; P14416; activation, % (no concentration beside the values); DiscoveRx PathHunter D2 beta-arrestin, luminescence, 90 min; 100% = 57 uM dopamine signal; in the data active = activation above about 40%
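DiscoveRx PathHunter D2 beta-arrestin cells (2,100/well) attached overnight, then compound-stimulated 90 min at 37 C in HBSS/10 mM HEPES/0.1% Tween-20 buffer; beta-galactosidase complementation read by luminescence after 1 h at ambient temperature. Dopamine 57 uM final (EC100) as control.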
* = called active by the depositor; nt = no result given.

SMILES	D2 PAM-1	D2 antagonist	D2 ag-1	D2 PAM-2	D2 ag-2
Cc1cc(NC(=O)CN(C)CC(=O)Nc2ccc(Cl)cc2)no1	-11.4	nt	nt	nt	-0.1
O=C(Nc1ccc(NC(=O)c2cccs2)cc1)c1ccc2c(c1)OCCO2	-9.1	34.2*	2.5	-16.7	-2.9
COc1ccc(CCNC(=O)NC2CCCCC2)cc1	1.1	30.8*	0.1	5.2	-0.9
Cn1cc(C(=O)NC2CCCCCCC2)c(=O)c2cc(S(=O)(=O)N3CCCC3)ccc21	-6.1	-9.5	1.6	31.7*	-2.1
COc1ccc(OC)c(Nc2nc(N)c([N+](=O)[O-])c(NC3CCCCC3)n2)c1	-7.6	6.7	-0.5	-12.8	1.5
Cc1cccc(NC(=O)C2CC(O)CN2C(=O)OCc2ccccc2)c1 (centres undefined)	-12.4	nt	nt	nt	-4.4
Cc1cc(=O)oc2cc(OC(C)C(=O)NC3CCCC3)ccc12 (centres undefined)	-5.0	2.4	0.8	-15.6	5.0
CCOC(=O)CCCNC(=O)COC(=O)CCC(=O)c1ccc(F)cc1	4.3	-5.7	0.2	0.6	-2.8
COc1ccccc1N(Cc1ccccc1)S(=O)(=O)c1cccc(C(=O)Nc2cccc(C)n2)c1	3.6	5.2	1.0	9.2	0.5
COc1ccccc1N1CCN(S(=O)(=O)c2c(C)[nH]c(C)c2C(=O)N2CCCC2)CC1	-10.0	30.7*	0.2	27.4	-2.0
Cc1nc2c3ccccc3n(CCN3CCCCC3)c2s1	nt	39.6*	-1.2	4.2	nt
O=C(O)CC1SC(=Nc2ccccc2)N(c2ccccc2)C1=O (centres undefined)	1.1	42.6*	0.9	0.5	-0.3
CCOC(=O)c1c(C)[nH]c(C)c1S(=O)(=O)NCC1CCN(Cc2ccccc2F)CC1	-20.4	-2.6	0.8	-23.5	4.3
COc1ccc(-n2cnc3cc(NS(=O)(=O)c4ccc(C)cc4)ccc32)cc1	nt	1.5	0.5	-6.4	nt
c1ccc(N2CCN(c3cnccn3)CC2)nc1	-10.9	2.9	-0.8	12.6	-2.4
CN(C(=O)COC(=O)C12CC3CC(CC(C3)C1)C2)c1c(N)n(Cc2ccccc2)c(=O)[nH]c1=O	-12.1	46.7*	0.1	6.0	-2.8
CN(C)C(CNC(=O)c1ccc(C(=O)c2ccccc2)cc1)c1ccccc1 (centres undefined)	-13.0	-8.6	0.4	-18.1	-6.0
Cc1ccc(F)cc1NC(=O)CCOc1ccccc1	-5.7	31.6*	-0.8	-6.0	0.3
COCC(=O)N(Cc1nc2sc(C)c(C)c2c(=O)[nH]1)C1CCCCC1	-4.6	31.1*	-1.9	12.0	-4.3
Cc1ccc(C)c(NC(=O)CN(C)C(=O)[C@@H](NC(=O)c2ccc(C(C)(C)C)cc2)C(C)C)c1	-6.0	7.4	-1.4	-0.1	1.0
Cc1ccc(CN2CCN(/N=C/c3ccc(C(F)(F)F)cc3)CC2)cc1	-15.2	-25.9	-0.1	-3.2	1.1
CCc1nc2nc(C)c(NS(=O)(=O)c3ccc(Br)s3)c(=O)n2[nH]1	10.6	-29.7	-0.6	30.6*	3.9
CCOC(=O)N1CCN(C(=O)c2ccc3nc(N4CCCCC4)sc3c2)CC1	4.0	11.7	0.2	9.7	1.5
c1ccc(CN2CCN(Cc3cn4cccnc4n3)CC2)cc1	-10.2	8.5	0.5	-9.9	2.6
Cc1cccc(N2CCN(CCCNC(=O)c3ccc(NC(=O)C4=CSCCO4)cc3)CC2C)c1 (centres undefined)	4.1	36.3*	16.1	-28.2	1.2
SMILES	D2 PAM-1	D2 antagonist	D2 ag-1	D2 PAM-2	D2 ag-2
c1csc(-c2nnc(NC3CCCCC3)c3ccccc23)c1	-29.6	43.2*	1.3	-30.8	-0.5
CCn1c(SCc2nc3sc(C(=O)O)c(C)c3c(=O)[nH]2)nc2ccccc21	5.9	-9.8	1.7	3.5	-0.6
COc1ccc(-c2noc(N3CCC(C(=O)NCc4ccccc4Cl)CC3)n2)cc1	-3.0	47.6*	1.2	13.9	-2.0
O=C(NCCO)C1(c2ccc(Cl)cc2)CCCC1	10.6	32.2*	-0.3	3.4	-2.4
Cc1sc2nc(CSC(C)C(=O)NC3(C#N)CCCCC3)[nH]c(=O)c2c1C (centres undefined)	-28.3	38.3*	-0.3	-5.6	-6.5
CCNC(=O)c1cc(S(=O)(=O)N2CCSCC2)ccc1OC	-1.1	nt	nt	nt	1.4
Cc1ccc(-c2nn(-c3cc(N4CCNCC4)ccc3[N+](=O)[O-])c(=O)c3ccccc23)cc1	-4.7	-1.6	2.6	-0.3	-3.5
COc1ccc(F)cc1-c1cc(C(=O)Nc2ccc(NC(C)=O)cc2)[nH]n1	-2.3	nt	nt	nt	1.0
CCOC(=O)C(C(=O)OCC)c1cc(Br)c2noc3c2c1C(=O)c1ccccc1-3	91.3*	1.5	1.3	3.8	9.6
N#Cc1sc2nc(C3CC3)cc(-c3ccccc3)c2c1N	-16.5	1.5	-1.5	8.4	-2.7
